High-throughput results deposited in PubChem BioAssay by Paczesny and Yang Labs, IUPUI and University of Michigan.
ST2 IL33 inh = inhibitors of human ST2 (IL1RL1) binding to IL-33; AID 1259354; inhibition, % for hits at 17 µM; AlphaLISA ST2-Fc/biotin-IL-33 interaction, 1 h; 78,000 tested, 2.3% active; Q01638; in the data active = inhibition above about 30%
Target sequence (Q01638 whole entry, looked up): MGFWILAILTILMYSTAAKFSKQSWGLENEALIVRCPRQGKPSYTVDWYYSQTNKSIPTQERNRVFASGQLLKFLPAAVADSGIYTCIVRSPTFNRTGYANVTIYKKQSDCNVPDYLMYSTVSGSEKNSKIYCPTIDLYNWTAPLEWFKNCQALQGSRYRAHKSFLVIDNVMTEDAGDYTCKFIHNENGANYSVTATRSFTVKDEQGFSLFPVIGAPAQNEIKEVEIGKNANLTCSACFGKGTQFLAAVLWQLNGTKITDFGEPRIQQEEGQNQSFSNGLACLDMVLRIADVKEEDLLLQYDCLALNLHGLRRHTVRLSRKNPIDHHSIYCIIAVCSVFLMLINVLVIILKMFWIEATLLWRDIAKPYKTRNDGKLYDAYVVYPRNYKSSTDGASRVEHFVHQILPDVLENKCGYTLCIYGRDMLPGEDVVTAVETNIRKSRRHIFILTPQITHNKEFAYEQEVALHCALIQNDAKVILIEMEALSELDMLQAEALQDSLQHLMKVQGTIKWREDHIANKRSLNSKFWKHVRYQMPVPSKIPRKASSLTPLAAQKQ
Of the large screens only hits and unclear results are named; the others gave an inactive call. Only a selection was taken, and hits are over-represented in it overall.

CCN(CC)C(=NS(=O)(=O)c1cc(C)ccc1C)c1ccccc1	none
CCc1ccc(S(=O)(=O)NCC(=O)O)cc1	none
COc1ccc(N=Cc2cc3c(cc2O)OC(N)=C(C#N)C3c2cccc(F)c2)cc1 (stereo not drawn)	ST2 IL33 inh 33.0%
O=C(Nc1ccncc1)c1ccc(Cl)cc1Cl	none
N#C/C(=C\c1cc(Cl)ccc1O)c1nc2ccccc2[nH]1	ST2 IL33 inh 35%
Cc1ccc(NC(=O)COc2ccc(C)cc2)cc1	none
CC(C)c1cc(C2CCCN2C(=O)c2cnn3c2CCCC3)no1 (stereo not drawn)	ST2 IL33 inh 32%
COc1ccc(NS(=O)(=O)c2ccc(C)c(C(N)=O)c2)cc1	none
CC1(C)CC(=O)C2=C(C1)Nc1sc(C#N)c(N)c1C2c1ccccc1 (stereo not drawn)	ST2 IL33 inh 33%
O=S(=O)(NC[C@H]1O[C@@H](CO)[C@@H](O)[C@H]1N1CCCC1)c1ccc(F)cc1	none
CCCNS(=O)(=O)c1ccc(OC)c(OC)c1	none
CC(=O)Nc1ccc(/C=C2/OC(=O)c3c2cc(C)[nH]c3=O)cc1	ST2 IL33 inh 46%
CN(Cc1ccccc1)C1(CNC2CCSCC2)Cc2ccccc2C1	none
Cc1nnc(NC(=O)c2ccc(C(C)C)cc2)s1	ST2 IL33 inh 92%
CC(C)C(NS(=O)(=O)c1ccc2c(c1)oc(=O)n2C)C(=O)NC1CCCCC1C (stereo not drawn)	none
CSc1ncc(CN2CCN(CC3CCCCC3)C(CCO)C2)cn1 (stereo not drawn)	none
O=C(Cc1c(C(=O)O)[nH]c2ccc(Cl)cc12)NCc1cccs1	none
COc1cc(C2Oc3nc(SC)nnc3-c3ccccc3N2C(C)=O)cc(OC)c1OC (stereo not drawn)	none
Cc1c(N=Cc2cc(Br)cc(Br)c2O)c(=O)n(-c2ccccc2)n1C	none
Cc1ccc(Cl)cc1N1C(=O)c2c(C)nc3ccccc3c2C1=O	ST2 IL33 inh 31%
c1cn2c(NC3CCCCC3)c(-c3ccsc3)nc2cn1	none
COc1ccc(Cn2cc(C(=O)N3CCC(CCc4ccccc4)CC3)nn2)cc1	none
O=C1CC(NCc2ccc3c(c2)OCO3)C(=O)N1c1ccccc1 (stereo not drawn)	none
Cn1c2c(c3cc([N+](=O)[O-])ccc31)CCCC2=O	none
CCOc1ccc(S(=O)(=O)N=C2C=CC(=O)c3ccccc32)cc1	ST2 IL33 inh 49%
Cc1noc(C)c1C1CCCN1C(=O)c1cnn2ccn(C)c12 (stereo not drawn)	none
CCOC(=O)CCSc1nc(C)c2cc(C)ccc2n1	none
CC1=C(C(=O)Nc2ccc(C)cc2C)C(c2cccs2)n2nnnc2N1 (stereo not drawn)	none
O=C(NC1CCCCC1)N[C@H]1CO[C@H]2[C@@H]1OC[C@@H]2n1nnnc1Oc1ccc(-n2ccnc2)cc1	none
CCCNC(=O)Nc1ccc(C(=O)O)cc1	none
CCC(=O)N1CCc2cc(S(=O)(=O)NC(C(=O)Nc3cc(C)ccn3)C(C)C)ccc21 (stereo not drawn)	none
Cc1c(N=Cc2cc([N+](=O)[O-])ccc2N2CCCCCC2)c(=O)n(-c2ccccc2)n1C	ST2 IL33 inh 42%
CCCCN1C(=O)S/C(=C\c2cc(C)n(C)c2C)C1=O	ST2 IL33 inh 39%
CC1=C[C@@H](CNC(=O)c2ccco2)[C@H](C(C)C)C[C@H]1CC(=O)NCc1ccc(F)cc1	none
O=C(c1ccc(Cl)cc1Cl)N1CCN(c2ccccc2)CC1	none
CC(=O)NC(=Nc1nc(C)cc(C)n1)Nc1ccc(Cl)c(Cl)c1	none
CC1CCN(C(=O)COc2ccc3c(c2)C(=O)CC(C)(C)O3)CC1	none
O=C(NCc1cccnc1)c1ccc2nc3ccsc3c(=O)n2c1	none
CCOc1ccc(N=C(c2cccc([N+](=O)[O-])c2)N2CCOCC2)cc1	none
CCn1ccnc1CN(CC1CCN(C2Cc3ccccc3C2)CC1)CC1CCCO1 (stereo not drawn)	none
CCOC(=O)N1CCC(NCC(=O)Nc2ccc(N(C)C(C)=O)cc2)CC1	none
Cc1nnc(NC(=O)CS(=O)(=O)c2c[nH]c3ccccc23)s1	none
COc1ccc2nc3oc(C(=O)Nc4cc(OC)c(OC)c(OC)c4)cc3cc2c1	none
COc1cc(C=Nc2ccc(Nc3ccccc3)cc2)c([N+](=O)[O-])cc1OC	ST2 IL33 inh 57%
COc1ccc(NC(=O)C(Cc2ccccc2)N2C(=O)c3ccccc3C2=O)cc1 (stereo not drawn)	none
CCOc1ccccc1/C=C1/SC(=O)NC1=O	none
Cc1ccc(CNS(=O)(=O)c2ccc(Br)s2)cc1	none
Cc1ccc(Cl)cc1NS(=O)(=O)c1cccc2nonc12	none
c1ccc(-c2ccccc2-n2cnnc2)cc1	none
Cc1cc(C(=O)O)c2ccccc2n1	none
O=C(Cn1c(=O)[nH]c2ccsc2c1=O)N1CCC(Cc2ccccc2)CC1	none
COc1cccc(NC(=O)CSCc2ccc(Cl)cc2)c1	none
CCCCSc1oc(-c2ccco2)nc1S(=O)(=O)c1ccc(Cl)cc1	none
Cc1c(N=Cc2ccc([N+](=O)[O-])o2)c(=O)n(-c2ccccc2)n1C	none
CCOC(=O)c1sc2nc(C)nc(NCCc3ccccc3Cl)c2c1C	none
Cc1ccc(-c2nc3ncccc3o2)cc1NC(=O)COc1ccc(Br)cc1	none
O=C1N=C(N2CCN(CCO)CC2)S/C1=C\c1ccc(Br)cc1	none
CCCn1c(CCCNC(=O)c2cccs2)nc2ccccc21	none
O=C(c1ccccc1[N+](=O)[O-])N1CCN(c2ccccc2)CC1	none
CCOC(=O)Cn1c(=O)n(-c2ccc(C)c(C)c2)c2nc(-c3cccc(OC)c3)nc(C(N)=O)c21	none
Oc1c(C=NCc2ccc(F)cc2)[nH]c2ccc(Br)c(Cl)c12	ST2 IL33 inh 39%
N#Cc1nc(COc2ccccc2Cl)oc1NCCCn1ccnc1	ST2 IL33 inh 45%
[O-][n+]1c2ccccc2[n+]([O-])c2cc(O)ccc21	ST2 IL33 inh 35%
COc1ccc(C2=CC(=O)Nc3ccccc3S2)cc1	none
Cc1ccc(Cl)cc1NC(=O)c1ccccc1C(=O)Nc1cc(Cl)ccc1C	none
Brc1csc(CN2CCc3ccccc3C2)c1	none
COc1ccc2cc3cc(C(=O)Nc4cccc(Cl)c4)oc3nc2c1	ST2 IL33 inh 36%
O=C1C(=Cc2ccc3c(c2)OCO3)C(=O)c2ccccc21	none
COc1ccc(CCN=CC2=C(O)CC(c3ccccc3)CC2=O)cc1OC (stereo not drawn)	none
COc1ccc(Cc2ccc(OC)cc2)cc1	none
Cc1nc2ccccc2nc1SCc1cc2c(cc1Cl)OCO2	none
CCc1ccccc1NC(=O)c1sc2ccccc2c1Cl	none
O=C1Nc2ccccc2C(O)(C(=O)NCCCN2CCCCC2)N1c1ccc(Cl)c(Cl)c1 (stereo not drawn)	none
Cc1ccnc(C(NC(=O)c2cnc3cccc(C)n3c2=O)C2CC2)c1 (stereo not drawn)	none
Cc1ccc(O)c(C2N(Cc3ccccc3O)CCN2Cc2ccccc2O)c1	none
COc1ccc(C(=O)Nc2cc(N3CCCS3(=O)=O)ccc2OC)cc1	none
C=C(C)CN(CC)Cc1ccccc1O	none
Cc1cc2nc(COc3ccc(Cl)cc3NC(=O)COc3ccc(C)c(C)c3)cc(=O)n2o1	none
COc1ccc(-c2ncnn2-c2sc3c(c2C#N)CCCC3)cc1	ST2 IL33 inh 44.0%
COc1ccc(Cl)cc1NC(=O)c1cc2c(=O)n3ccccc3nc2s1	ST2 IL33 inh 37%
Cc1cccc(C(C)C)c1NC(=O)c1ccc(Br)cc1	none
CC(C)(C)c1ccc(S(=O)(=O)Nc2ccccn2)cc1	none
COCC(=O)N1CCCN(Cc2ccc(-c3ccccn3)cc2)CC1	none
